Data as given in PubChem BioAssay AID1220 (Sanford-Burnham Center for Chemical Genomics, 2008).
Screen size: about 190,000 compounds; about 1,300 (0.68%) were called active. Shown is part of a subset that was picked to be rich in actives. Values without a mark were called inactive. No stated cut-off is given here; in the data, active means inhibition above about 50%; inactive means the rest.

Each compound was assayed against Mannose-6-phosphate isomerase (Homo sapiens) (UniProt P34949) (assay: human PMI inhibitors, high substrate, primary screen, biochemical, fluorescence intensity, high mannose 6-phosphate (AID 1220)). Details: recombinant PMI enzyme, coupled fluorescence intensity; at 20 µM; hits give high values.
Sequence of Mannose-6-phosphate isomerase (Homo sapiens) (P34949 whole entry, looked up): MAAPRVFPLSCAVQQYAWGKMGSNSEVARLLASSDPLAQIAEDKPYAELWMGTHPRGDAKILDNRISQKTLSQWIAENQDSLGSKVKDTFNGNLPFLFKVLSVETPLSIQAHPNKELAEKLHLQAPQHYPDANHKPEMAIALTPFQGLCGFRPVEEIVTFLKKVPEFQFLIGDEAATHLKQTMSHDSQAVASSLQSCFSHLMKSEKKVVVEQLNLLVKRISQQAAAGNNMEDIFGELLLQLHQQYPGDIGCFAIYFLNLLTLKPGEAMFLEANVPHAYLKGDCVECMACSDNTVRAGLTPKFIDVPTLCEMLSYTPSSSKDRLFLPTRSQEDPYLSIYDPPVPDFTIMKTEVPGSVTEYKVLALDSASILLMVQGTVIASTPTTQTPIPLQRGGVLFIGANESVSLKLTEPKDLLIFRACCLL

O=C(C/C=N\OCc1ccc(Cl)cc1Cl)Nc1ccccc1 was tested. Which inhibition did it give?
Its inhibition is 15.2%.

With Cn1c(CSc2nc3ccccc3s2)nnc1SCC(=O)NCCCN1CCOCC1 as the compound, how does the inhibition read?
The inhibition was -11.8%.

Which inhibition does the source give for CCN=c1scc(C)n1/N=C/c1ccsc1 here?
Its inhibition is 2.6%.

How did the inhibition turn out when Oc1ccc(C=Nc2ccc(N3CCOCC3)cc2)c(O)c1 was run?
Its inhibition is 13.7%.

For Cc1ccc(NC(=O)Nc2cccn(Cc3c(F)cccc3Cl)c2=O)cc1, which inhibition is on record?
Its inhibition is 55.7% (active).

For O=P(CO)(Cc1ccccc1)Cc1ccccc1, which inhibition is on record?
Its inhibition is 5%.

Which inhibition does the source give for CC(C)Cc1nnc(NC(=O)CSc2nc(N)cc(=O)[nH]2)s1 here?
The inhibition was -6.4%.

C/C(=N/Nc1nc(-c2ccccc2)cc(-c2ccccc2)n1)c1ccc(N)cc1 was tested. Which inhibition did it give?
Its inhibition is 3.6%.

Which inhibition does the source give for COC(=O)c1ccc(/C=N/NC(=S)NCCN2CCOCC2)cc1 here?
The inhibition was -1.5%.

Which inhibition does the source give for Oc1ccc(Br)cc1/C=N/Nc1nc(N2CCCCC2)nc(N2CCOCC2)n1 here?
The inhibition was 20%.

For COc1ccc(N=CC2=C(O)c3ccccc3C2=O)cc1, which inhibition is on record?
The inhibition was 5.6%.

For COc1ccccc1-c1nc2cc3ccccc3cc2nc1-c1ccccc1, which inhibition is on record?
Its inhibition is 50.6% (active).

Which inhibition does the source give for NC(=O)C1=C[C@H](c2ccc3c(c2)OCO3)C[C@H](OCc2ccc(CO)cc2)O1 here?
Its inhibition is 59.9% (active).

With COC(=O)C1Sc2[nH]c(=O)sc2C2c3ccccc3OC(=O)C12 (stereo unspecified) as the compound, how does the inhibition read?
The inhibition was 29.7%.

With Cc1ncc(CC(=O)n2cc(C(=O)c3cc(F)ccc3O)cn2)s1 as the compound, how does the inhibition read?
The inhibition was 8.5%.

Which inhibition does the source give for CCN(CC)c1ccc(/C=C2/SC(=O)N(C(C)C)C2=O)o1 here?
The inhibition was 51.9% (active).

For COc1cc(/C=C2/CCc3ccccc3C2=O)cc(OC)c1OC, which inhibition is on record?
The inhibition was 23.1%.

With COc1ccc(CNC(=O)c2c(N)n(CCCN3CCOCC3)c3nc4ccccc4nc23)cc1 as the compound, how does the inhibition read?
The inhibition was 20.1%.

With Cc1nc2c3cc(F)ccc3n(Cc3ccc(F)cc3)c2s1 as the compound, how does the inhibition read?
Its inhibition is 53.2% (active).

O=C1c2ccccc2C(=O)N1CCN1CCCCC1 was tested. Which inhibition did it give?
Its inhibition is 2.7%.

Which inhibition does the source give for Cc1ccc(N=Cc2cc(Cc3ccccc3Cl)cc([N+](=O)[O-])c2O)c(O)c1 here?
The inhibition was 56.5% (active).

For O=C(NCc1ccco1)/C(=C/C=C/c1ccccc1)NC(=O)c1ccco1, which inhibition is on record?
The inhibition was 6%.

For CCOC(=O)c1ccc(NC(=O)CSc2nnc(CNc3ccc(C)cc3)n2C)cc1, which inhibition is on record?
The inhibition was 11.2%.

Which inhibition does the source give for c1ccc(-c2nc3ccccc3[nH]2)nc1 here?
The inhibition was 15.7%.

CC(=O)c1cc2c(O)c(O)ccc2o1 was tested. Which inhibition did it give?
The inhibition was 71% (active).

OCCCNC(=S)Nc1ccc2nccnc2c1 was tested. Which inhibition did it give?
Its inhibition is 53.9% (active).

With Cn1c(=S)n(/N=C/c2ccc3c(c2)OCO3)c2ccccc21 as the compound, how does the inhibition read?
The inhibition was -3.6%.

For COc1ccc(OC/C(O)=C(\C#N)c2nc3ccccc3[nH]2)cc1, which inhibition is on record?
The inhibition was 1.2%.

With O=C(NC(=S)N1CCCCC1)c1cccnc1 as the compound, how does the inhibition read?
Its inhibition is -1.5%.

With CC(C)OCCCNC(=O)c1ccc(N(C)S(C)(=O)=O)cc1 as the compound, how does the inhibition read?
The inhibition was 6.8%.

With Cc1ccc(C(=O)OCC(=O)Nc2ccccc2)cc1NC(=O)c1ccco1 as the compound, how does the inhibition read?
The inhibition was -0.6%.

For COc1ccc(C(=O)/C=C/c2ccccc2)c(OC)c1, which inhibition is on record?
Its inhibition is 1.9%.

For O=c1cc(Nc2ccc3c(c2)OCCO3)[nH]c(=O)n1-c1ccc(Br)cc1, which inhibition is on record?
Its inhibition is 57.5% (active).

How did the inhibition turn out when O=C(O)C/C=C(\NC(=O)OCc1ccccc1)C(=O)OCc1ccccc1 was run?
Its inhibition is -163%.

Which inhibition does the source give for COC(=O)C1=C(C)N(c2ccc(OC)c(OC)c2)C(=O)C1 here?
Its inhibition is -12.5%.

CCC(=O)Nc1cc2c(C)cc(=O)oc2cc1C was tested. Which inhibition did it give?
Its inhibition is -14.2%.

How did the inhibition turn out when CC(C)CCNC(=S)Nc1ccccc1F was run?
Its inhibition is -14.2%.

How did the inhibition turn out when CCOC(=O)N1CCN(C(=O)CS(=O)(=O)c2cn(Cc3ccccc3Cl)c3ccccc23)CC1 was run?
The inhibition was 3.6%.

For CCCS(=O)(=O)c1ccc(COC(=O)c2ccc(NC(C)=O)cc2)cc1, which inhibition is on record?
The inhibition was -0.1%.

How did the inhibition turn out when CCN1/C(=C/c2ccc3ccccc3[n+]2CC)C=Cc2ccccc21 was run?
The inhibition was 17.7%.

How did the inhibition turn out when COCCOCCn1c(CCCO)nc2ccccc21 was run?
The inhibition was -2.6%.

With Clc1ccc(-c2ccc(C=Nc3ccc(N4CCOCC4)cc3)o2)c(Cl)c1 as the compound, how does the inhibition read?
The inhibition was 47.6%.

O=C(OCCN1CCOCC1)c1cccs1 was tested. Which inhibition did it give?
The inhibition was 9%.

COc1ccc2c(c1)CCc1c(C(=O)NCc3ccc(F)cc3)noc1-2 was tested. Which inhibition did it give?
The inhibition was 9.9%.

Which inhibition does the source give for CCN(CC)c1ccc(C=Nc2ccc(N(C)C)cc2)c(O)c1 here?
Its inhibition is 28.1%.

For CCOC(=O)c1c(-c2cccc([N+](=O)[O-])c2)csc1NC(=O)C1CC1, which inhibition is on record?
Its inhibition is 40.4%.

For Cc1ccc(-n2c(-c3ccncc3)n[nH]c2=S)c(C)c1, which inhibition is on record?
Its inhibition is 3.7%.

With CC(C)C(=O)Nc1cccc(-c2csc(-c3ccccc3)n2)c1 as the compound, how does the inhibition read?
Its inhibition is 11.9%.

How did the inhibition turn out when COc1ccc(/C=C(\C#N)C(=O)c2c(C)[nH]c3ccccc23)cc1OC was run?
The inhibition was 8.5%.

COc1ccc(/C=N/NS(=O)(=O)c2ccccc2)cc1OC(=O)c1ccc(C)cc1 was tested. Which inhibition did it give?
Its inhibition is 6.9%.

How did the inhibition turn out when Cc1nn(-c2ccccc2)c2c1C1(C(=O)N(C(C)C)c3ccccc31)C(C#N)=C(N)O2 (stereo unspecified) was run?
The inhibition was 24.1%.

With CC(=O)N1CCN=C1SCc1ccc(C)cc1 as the compound, how does the inhibition read?
Its inhibition is 5.8%.

How did the inhibition turn out when Oc1ccc(CNc2ccccc2F)c2cccnc12 was run?
The inhibition was 73.8% (active).

CCOC(=O)C1=C(CSc2nc(-c3ccccc3)ccc2C#N)OC(N)=C(C#N)C1c1ccc(OC)cc1 (stereo unspecified) was tested. Which inhibition did it give?
The inhibition was 29.4%.

COc1cc(/C=N/Nc2nc(N3CCCC3)nc(N3CCCC3)n2)ccc1O was tested. Which inhibition did it give?
The inhibition was 5.1%.

For CS(=O)(=O)N(CC(=O)N1CCOCC1)c1ccc2c(c1)OCO2, which inhibition is on record?
Its inhibition is 1.8%.

Which inhibition does the source give for CC(C)CCN1CCN(C2CCN(c3ccc4c(c3)OCO4)CC2)CC1CCO (stereo unspecified) here?
The inhibition was 52.3% (active).

Which inhibition does the source give for NC(=O)CSc1cn(Cc2ccc(F)cc2)c2ccccc12 here?
The inhibition was 12.6%.

CCOC(=O)c1c(NC(=O)c2cccs2)sc2c1CC(C)(C)OC2 was tested. Which inhibition did it give?
The inhibition was 21.6%.

How did the inhibition turn out when CCNc1ccc(C(=O)OCC)cc1NC(=O)c1cccc(N(C)C)c1 was run?
The inhibition was 6.9%.

CC(=O)NC(c1ccc(Cl)cc1)c1c(O)ccc2ccc(O)cc12 (stereo unspecified) was tested. Which inhibition did it give?
The inhibition was 69.9% (active).

COCCCNC(=S)Nc1ccccc1C was tested. Which inhibition did it give?
The inhibition was 15.8%.

How did the inhibition turn out when O=C(Cn1cnc2sc(-c3ccccc3)cc2c1=O)NCc1ccccc1 was run?
The inhibition was -8.4%.

Which inhibition does the source give for c1cc2[nH]snc2c2nc(C3CC3)nc12 here?
Its inhibition is 54.2% (active).

For Cc1nn(-c2ccc(F)cc2F)c2c1-c1nc(N3CCCC3)ncc1CC2, which inhibition is on record?
The inhibition was 38.1%.

How did the inhibition turn out when O=C(/C=C/c1ccc(-c2ccccc2[N+](=O)[O-])o1)c1ccccc1 was run?
The inhibition was 47.3%.

With O=C1NC(=S)S/C1=C\c1ccc(SCc2ccco2)o1 as the compound, how does the inhibition read?
Its inhibition is 7.7%.

With COc1cccc(C2CC(=O)NC3=C2C(=O)CCC3)c1 (stereo unspecified) as the compound, how does the inhibition read?
The inhibition was -0.9%.

Cc1ccc(O)c(N=Cc2sc3ccccc3c2Cl)c1 was tested. Which inhibition did it give?
Its inhibition is 19.3%.

How did the inhibition turn out when O=C(CCc1ccccc1)Nc1ccc(N2CCCCC2)cc1 was run?
The inhibition was 3.5%.

How did the inhibition turn out when COC(=O)CSc1nc(C)cc(N2CCOCC2)n1 was run?
Its inhibition is -3.4%.

How did the inhibition turn out when CCCCCNCc1cccn1C was run?
The inhibition was -9.2%.

For CCCCc1cc(=O)oc2cc(O)cc(O)c12, which inhibition is on record?
Its inhibition is 64% (active).

For CCOC(=O)c1c(C)oc2ccc(O)cc12, which inhibition is on record?
Its inhibition is 2.8%.

How did the inhibition turn out when C=CCOC(=O)C1=C[C@@H](c2ccccc2)C[C@@H](OCc2ccc(CO)cc2)O1 was run?
Its inhibition is -6.1%.

Which inhibition does the source give for Cc1ccc(OCC(=O)c2cc(C)n(-c3ccccc3)c2C)c([N+](=O)[O-])n1 here?
Its inhibition is 21.3%.

CCC(CC)N=C1NS(=O)(=O)c2cc([N+](=O)[O-])ccc21 was tested. Which inhibition did it give?
Its inhibition is -4.3%.

For CCOC(=O)C1=C(c2ccccc2)NC(SC)=C(C#N)C1c1cccnc1 (stereo unspecified), which inhibition is on record?
Its inhibition is 3.3%.

With CCCN1CCC(NC(=S)Nc2ccc(OC)c(OC)c2)CC1 as the compound, how does the inhibition read?
The inhibition was -3%.

COc1ccc(C(=O)NCCSc2ccccc2)cc1 was tested. Which inhibition did it give?
The inhibition was 7.1%.

With COc1ccc(NC(=S)Nc2ccc(OC(F)F)cc2)cn1 as the compound, how does the inhibition read?
The inhibition was 58.2% (active).

For O=C(Nc1ccc2c(c1)OCO2)Nc1ccc2c(c1)OCO2, which inhibition is on record?
The inhibition was 15.8%.

How did the inhibition turn out when O=C(NCc1ccccc1)C1=C[C@@H](c2ccc(Br)cc2)C[C@@H](OCCCCO)O1 was run?
The inhibition was 60.5% (active).

Which inhibition does the source give for CC(C)c1ccc(OCC(=O)NCCO)cc1 here?
Its inhibition is 55.1% (active).

With COC(=O)c1ccc(-c2sc3nc(N4CCOCC4)c4c(c3c2N)CCCC4)o1 as the compound, how does the inhibition read?
The inhibition was 20.1%.

With CCOCCCNS(=O)(=O)c1ccc(NC(=O)C2CC(=O)N(c3ccc(C)cc3)C2)cc1 (stereo unspecified) as the compound, how does the inhibition read?
The inhibition was 6%.

For CN(C)S(=O)(=O)c1cccc(-c2cn3ccccc3n2)c1, which inhibition is on record?
The inhibition was -10.7%.

For Cc1ccc2nc(C)c(C)nc2c1N, which inhibition is on record?
The inhibition was 23.4%.

For CC1(C)Cc2c(ccc3ccccc23)/C(=C/C(=O)N2CCCCC2)N1, which inhibition is on record?
Its inhibition is -2.6%.

Which inhibition does the source give for N#CC1=C(N)Oc2cc(O)c(C=Nc3ccccc3)cc2C1c1ccccc1 (stereo unspecified) here?
Its inhibition is -4%.

Which inhibition does the source give for C[C@]12CC[C@@H]3c4ccc(O)cc4CC[C@H]3[C@@H]1CC[C@@H]2O here?
Its inhibition is -6.7%.

How did the inhibition turn out when COc1ccc(CN2CCc3cc(OC)c(OC)cc3C2)cc1O was run?
The inhibition was 4.1%.

CCOC(=O)c1cn2ccc(C)cc2n1 was tested. Which inhibition did it give?
The inhibition was 10%.

For CSc1ccc(CN2CCN(Cc3ccc([N+](=O)[O-])cc3)CC2)cc1, which inhibition is on record?
Its inhibition is 4%.

With CC(NC(=S)Nc1cccc(C(F)(F)F)c1)C(C)(C)C (stereo unspecified) as the compound, how does the inhibition read?
The inhibition was 54.2% (active).

For CCN(CC)c1ccc(C=Nc2ccc(C#N)cc2)c(O)c1, which inhibition is on record?
Its inhibition is 40.4%.

How did the inhibition turn out when Cc1ccccc1Nc1ncnc(N)n1 was run?
The inhibition was -3.4%.

For CCc1ccc(NC(=S)N2CCCCCCC2)cc1, which inhibition is on record?
The inhibition was -7.1%.

How did the inhibition turn out when COc1cc(NC(=O)CSc2nc(C)c(C)c(C)n2)c(C)cc1[N+](=O)[O-] was run?
Its inhibition is -6.6%.

Cc1ccc(-n2c(C)c3c(C)nnc(C)c3c2C)cc1N was tested. Which inhibition did it give?
The inhibition was 44.2%.

Which inhibition does the source give for N#Cc1c(Nc2cccc(F)c2)sc2c(O)cc(=O)[nH]c12 here?
Its inhibition is 55.8% (active).
